Screen size: about 2,000 compounds; about 100 (5%) were called active. This is one part of a sample in which actives are shown more often than they occur. Cut-off read from the data, not from the text of the source: active = z-score above about 2; inactive = the rest.

This is an account of results in PubChem BioAssay AID1645838 (ICCB-Longwood Screening Facility, Harvard Medical School, 2021).

This test can be described thus: modulators of mitochondrial supercomplex assembly, cell-based, luminescence, Hoechst nuclei count (AID 1645838).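 For all read-outs here: control cybrid cells.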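 For z-score: higher means more mitochondrial supercomplex formation.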 The note with it: Cells, luminescence/Hoechst cell count ratio, supercomplex reporter; for z-score: stronger effect = higher value; for cell count: measured here: cell number, Hoechst nuclei count.
[1] abbreviates: library stock concentration (final well concentration not given) 80 uM.
The mark [2] stands for this setting: library stock concentration (final well concentration not given) 400 uM.
Setting [3] is: library stock concentration (final well concentration not given) 2 mM.
Where [4] appears, read: library stock concentration (final well concentration not given) 10 mM.
[5] abbreviates: library stock concentration (final well concentration not given) 46 uM.
Setting [6] is: library stock concentration (final well concentration not given) 278 uM.
Where [7] appears, read: library stock concentration (final well concentration not given) 1.67 mM.

With `CS(=O)c1ccc(-c2nc(-c3ccc(F)cc3)c(-c3ccncc3)[nH]2)cc1` (centres undefined), the z-score was -1.15 (inactive) and the cell count came out at 5830.

As for `Oc1cc(-c2nc(-c3ccccc3)[nH]c2-c2ccncc2)ccc1Cl`, the outcome (library stock 10 mM) was “inactive; censored for cell count”. Moreover, the z-score by setting is: under setting [1], -0.487 (inactive); under setting [2], 0.0422 (inactive); under setting [3], 0.88 (inactive). Besides, the cell count by setting is: under setting [1], 6330; under setting [2], 6400; under setting [3], 5020.

With `CN(C)CCOc1ccc(-c2nc(-c3ccc4c(c3)CCC4=NO)c(-c3ccncc3)[nH]2)cc1`, the outcome (library stock 10 mM) was “inactive; censored for cell count”. The z-score under setting [1] is -0.227 (inactive), the z-score under setting [2] is 0.545 (inactive) and the z-score under setting [3] was 2.41 (active). The cell count under setting [1] was 4650, the cell count under setting [2] is 4190 and the cell count under setting [3] came to 3060.

As to `NC(N)=NCCCC(NC(=O)COCC(c1ccccc1)c1ccccc1)C(=O)O` (centres undefined), the z-score is -0.24 (inactive) under setting [1], -0.0902 (inactive) under setting [2], -0.0766 (inactive) under setting [3] and 0.102 (inactive) under setting [4]. Moreover, the cell count turned out to be 5010 under setting [1], 5210 under setting [2], 5170 under setting [3] and 4630 under setting [4].

For `CC(C)OC(=O)CCCC=CCC1C(O)CC(O)C1C=CC(F)(F)COc1ccccc1` (centres undefined), the z-score is -0.387 (inactive) under setting [1], -0.505 (inactive) under setting [2], -0.421 (inactive) under setting [3] and -0.49 (inactive) under setting [4]. The cell count under setting [1] came out at 6260, the cell count under setting [2] is 6740, the cell count under setting [3] came to 6050 and the cell count under setting [4] was determined as 5570.

For `NC(CSCCB(O)O)C(=O)O` (centres undefined), the z-score is -0.211 (inactive) under setting [5], -0.0225 (inactive) under setting [6], -0.355 (inactive) under setting [7] and -0.293 (inactive) under setting [4]. The cell count under setting [5] turned out to be 6150, the cell count under setting [6] is 5500, the cell count under setting [7] was determined as 6170 and the cell count under setting [4] is 6060.

Take `O=C(NOCC1CC1)c1ccc(F)c(F)c1Nc1ccc(I)cc1Cl`: the outcome (library stock 10 mM) was “inactive; censored for cell count”. Besides, the z-score is, setting by setting: under setting [1], 0.248 (inactive); under setting [2], 0.901 (inactive); under setting [3], 1.33 (inactive). Moreover, the cell count worked out at 4290 under setting [1], 3900 under setting [2] and 3870 under setting [3].

Turning to `Cn1cnc2c(F)c(Nc3ccc(Br)cc3F)c(C(=O)NOCCO)cc21`, where the note is “library stock 10 mM”, the outcome is “inactive; censored for cell count”. In addition, the z-score is 0.694 (inactive) under setting [1], 1.23 (inactive) under setting [2] and 1.53 (inactive) under setting [3]. Further, the cell count reads like this: under setting [1], 5250; under setting [2], 4630; under setting [3], 2640.

Turning to `Cn1cnc2c(F)c(Nc3ccc(Br)cc3Cl)c(C(=O)NOCCO)cc21`, the outcome (library stock 10 mM) was “inactive; censored for cell count”. The z-score under setting [1] is 0.846 (inactive), the z-score under setting [2] was 0.791 (inactive) and the z-score under setting [3] was 2.06 (active). For the same compound, the cell count under setting [1] worked out at 3770, the cell count under setting [2] stood at 3780 and the cell count under setting [3] is 2320.

As to `COc1cc(C=C(C#N)C(=O)Nc2nnc(C(F)(F)F)s2)ccc1OCc1ccc(C(F)(F)F)cc1C(F)(F)F`, the z-score is -0.188 (inactive) under setting [5], -0.247 (inactive) under setting [6], -0.448 (inactive) under setting [7] and -0.612 (inactive) under setting [4]. In addition, the cell count worked out at 7210 under setting [5], 7400 under setting [6], 7340 under setting [7] and 7260 under setting [4].

Regarding `Oc1cccc(-c2nc(N3CCOCC3)c3oc4ncccc4c3n2)c1`, the z-score was 2.15 (active) and the cell count is 3000.

For the compound `Oc1cccc(-c2nc(N3CCOCC3)c3sccc3n2)c1`, the z-score is 3.96 (active) and the cell count was 2940.

`CS(=O)(=O)N1CCN(Cc2cc3nc(-c4cccc5[nH]ncc45)nc(N4CCOCC4)c3s2)CC1`: under “library stock 10 mM”, the outcome is “inactive; censored for cell count”. The z-score is -0.278 (inactive) under setting [5]; 0.147 (inactive) under setting [1]; -0.083 (inactive) under setting [6]; 0.745 (inactive) under setting [2]; 0.769 (inactive) under setting [7]; 1.48 (inactive) under setting [3]. Moreover, the cell count runs as follows: under setting [5], 5360; under setting [1], 3950; under setting [6], 4950; under setting [2], 3220; under setting [7], 2910; under setting [3], 2350.

As for `CC(C)c1ccccc1OC(=O)NCCc1ccc2ccccc2c1`, the z-score runs as follows: under setting [5], -0.152 (inactive); under setting [6], 0.0918 (inactive); under setting [7], -0.615 (inactive); under setting [4], -0.366 (inactive). For the same compound, the cell count worked out at 6770 under setting [5], 6210 under setting [6], 7330 under setting [7] and 5910 under setting [4].

`COc1cc(C(=O)N(CCC2CCCN2C)CC(C)=Cc2ccccc2F)cc(OC)c1OC` (centres undefined): the z-score is 0.184 (inactive) under setting [5], -0.112 (inactive) under setting [6], 0.132 (inactive) under setting [7] and 0.652 (inactive) under setting [4]. Moreover, the cell count runs as follows: under setting [5], 6990; under setting [6], 6820; under setting [7], 6680; under setting [4], 5820.

For the compound `CC#CCC(C)[C@H](O)/C=C/[C@@H]1[C@H]2C/C(=C\CCCC(=O)O)C[C@H]2C[C@H]1O` (some centres undefined), the z-score is -0.395 (inactive) and the cell count was 5310.

In the case of `OC(COc1cccc2ncccc12)CN1CCN(C2c3ccccc3C3C(c4ccccc42)C3(F)F)CC1` (centres undefined), the z-score was 0.371 (inactive) under setting [1], 0.508 (inactive) under setting [2], 0.497 (inactive) under setting [3] and -1.87 (inactive) under setting [4]. Further, the cell count reads like this: under setting [1], 4630; under setting [2], 4580; under setting [3], 4340; under setting [4], 3800.

On to `O=C(c1cccs1)c1ccc(OCCCO)c(Cl)c1Cl`, for which the z-score is -0.51 (inactive) and the cell count stood at 5410.

Take `CC1CC2OC2C=CC=CC(=O)Cc2c(Cl)c(O)cc(O)c2C(=O)O1` (centres undefined): the outcome is “inactive; censored for cell count” (library stock 278 µM), “inactive; censored for cell count” (library stock 1.67 mM) and “inactive; censored for cell count” (library stock 10 mM). In addition, under setting [5], the z-score is -0.774 (inactive). Besides, under setting [5], the cell count is 7560.
